Compound activity deposited in PubChem by National Center for Advancing Translational Sciences (NCATS).
Sfp PPTase inh – blocks B. subtilis Sfp PPTase activity | Q9F4F7 | Biochemical Sfp PPTase activity, qHTS | Potency, µM, usual class: inhibitors | actives 3.5% (n = 310,000) | AID 1490;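 note: the enzyme is Sfp with the accession as filed and its product quenches rhodamine fluorescence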
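Compounds were incubated with enzyme (final 15 nM) for 15 min at room temperature before substrate addition started the reaction. Fluorescence at 525 nm excitation, 598 nm emission was recorded immediately and after 30 minutes.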
HP1b binding inh – blocks HP1-beta chromodomain binding to methylated histone tails; AlphaScreen HP1-beta / biotin-H3K9me3 peptide binding; Potency, µM (titrated, usually from 114 µM), most hits filed as inhibitors; actives 0.56% (n = 390,000); note: nearly all actives have a fitted effect of over 70% in size
Target sequence (P83916 whole entry, looked up): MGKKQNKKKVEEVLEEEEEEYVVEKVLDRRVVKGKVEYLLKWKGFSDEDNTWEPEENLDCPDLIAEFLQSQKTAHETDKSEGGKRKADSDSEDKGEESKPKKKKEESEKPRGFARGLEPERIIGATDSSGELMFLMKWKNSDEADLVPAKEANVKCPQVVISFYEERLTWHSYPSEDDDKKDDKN
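HP1-beta protein (50 nM final) preincubated 30 min at room temperature with biotinylated H3(1-18)K9me3 peptide (50 nM) in PBS pH 7.4, 0.01% Tween-20, then compound added for 30 min. AlphaScreen streptavidin donor/nickel chelate acceptor beads (10 ug/mL final), 30 min dark, luminescence read.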
ALOX12 inh – inhibitors of human 12S-lipoxygenase ALOX12. purified 12hLO, xylenol orange hydroperoxide absorbance. actives 1.1% (n = 580,000). Potency, µM (highest dose often 108 µM), hits mostly inhibitors. P18054
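Purified human 12hLO at 150 nM in 25 mM Hepes, 0.01% Triton X-100, pH 7.0, preincubated 15 min at room temperature with compound. Reaction started with 40 uM arachidonic acid, 30 min at room temperature. Hydroperoxide measured by Fe-xylenol orange, 573/405 nm absorbance ratio.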
G9a block – G9a (human) methyltransferase inhibition; Q96KQ7; G9a H3K9 monomethylation, AlphaScreen, 2 h; Potency, µM (titrated, usually from 102 µM), most hits filed as inhibitors; actives 8.8% (n = 350,000); AID 504332; note: nearly all actives have a fitted effect of over 75% in size
Target sequence (Q96KQ7 913-1193 limits assumed): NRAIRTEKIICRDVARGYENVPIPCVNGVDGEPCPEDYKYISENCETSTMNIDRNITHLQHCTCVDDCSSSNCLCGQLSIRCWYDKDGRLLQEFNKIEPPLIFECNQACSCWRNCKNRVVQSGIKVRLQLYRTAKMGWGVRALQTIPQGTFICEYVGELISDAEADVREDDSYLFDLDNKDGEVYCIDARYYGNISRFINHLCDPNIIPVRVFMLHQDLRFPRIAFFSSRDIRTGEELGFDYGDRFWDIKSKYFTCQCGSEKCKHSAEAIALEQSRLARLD
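G9a (20 nM) preincubated 15 min RT with compounds, then 500 nM biotinylated H3K9 peptide and 20 uM SAM added; 2 h RT reaction. Monomethyl-H3K9 product detected by AlphaScreen with anti-H3K9me1 antibody, streptavidin donor and anti-rabbit IgG acceptor beads.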
JMJD2A Tudor – JMJD2A Tudor domain (human) inhibition; O75164; AID 504339; Potency, µM (highest dose often 114 µM), usual class: inhibitors; AlphaScreen JMJD2A-Tudor / H3K4me3 peptide binding; actives 4.4% (n = 390,000); note: nearly all actives have a fitted effect of over 50% in size
BAZ2B block – blocks human BAZ2B | AlphaScreen BAZ2B-H3K14Ac peptide displacement | Potency, µM (highest dose often 114 µM), most hits filed as inhibitors | actives 4.4% (n = 360,000); note: nearly all actives have a fitted effect of over 60% in size
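Compounds, titrated to a top concentration of 110 uM, were incubated 30 min at room temperature with preformed BAZ2B/acetyl-K14 H3 peptide complex (50 nM each). Proximity signal was measured by AlphaScreen after 20 min with beads.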
Large screens that a line does not name were inactive. Hits are enriched below; roughly 8.7% of the tested compounds scored in any of these assays. Calls come from the whole dose curve; as a rule, active = well fitted curve in the direction sought with a large enough effect; inconclusive = small, poorly fitted or top-dose-only effect, or another doubt; inactive = no such curve, though single readings can be large; an effect the other way counts as inactive or inconclusive.

Nc1ccc([N+](=O)[O-])cc1C(=O)O	none (no result: Sfp PPTase inh, HP1b binding inh, G9a block, JMJD2A Tudor, BAZ2B block)
COC(=O)c1cc(C)nc2c1C(=O)C(=O)C=C2N1CCOCC1	ALOX12 inh inconclusive, G9a block 45µM, BAZ2B block 50µM
CCC1CCCCN1C(=O)CN1C(=O)N(c2c(C)cccc2C)S(=O)(=O)c2ccccc21 (centres undefined)	none (no result: Sfp PPTase inh, HP1b binding inh, G9a block, JMJD2A Tudor, BAZ2B block)
Nc1nc2c(s1)C(c1ccccc1OCc1ccccc1Cl)CC(=O)N2 (centres undefined)	ALOX12 inh 0.89µM (no result: Sfp PPTase inh, HP1b binding inh, G9a block, JMJD2A Tudor, BAZ2B block)
CCC(C)(C)n1nnnc1C(c1cc2cc(C)cc(C)c2[nH]c1=O)N1CCN(C(=O)c2ccco2)CC1 (centres undefined)	Sfp PPTase inh 45µM, G9a block inconclusive
O=[N+]([O-])c1cc(Cl)cc(/C=N\Nc2ccccn2)c1O	HP1b binding inh 10µM, G9a block inconclusive, JMJD2A Tudor 10µM, BAZ2B block 4.5µM
COc1ccc(S(=O)(=O)c2c(O)c3ccc(C(=O)Nc4cccc(C)c4C)cc3[nH]c2=O)cc1	none (no result: Sfp PPTase inh, HP1b binding inh, G9a block, JMJD2A Tudor, BAZ2B block)
COc1ccccc1OCC(=O)NN1Cc2ccccc2C1=N	G9a block inconclusive
O=C(CSC1=NNC(c2ccccn2)S1)Nc1ccc(C(F)(F)F)cc1 (centres undefined)	JMJD2A Tudor 40µM, BAZ2B block 56µM
COc1ccc(Nc2nc3ccccc3nc2NS(=O)(=O)c2ccc(C)c(C)c2)c(OC)c1	none (no result: Sfp PPTase inh, HP1b binding inh, G9a block, JMJD2A Tudor, BAZ2B block)
Cc1ccc(C(C)C)cc1OCC(=O)NC1CCCCCCC1	none (no result: Sfp PPTase inh)
CCN1C(=NCCOC)N[C@@H](CCc2ccccc2)[C@H](C(=O)OC)[C@H]1C	ALOX12 inh inconclusive, JMJD2A Tudor 40µM
COCCn1c(SCCCc2ccccc2)nc2c1c(=O)[nH]c(=O)n2C	G9a block 50µM
CCOc1ccc(S(=O)(=O)[C@H]2CS(=O)(=O)C[C@@H]2NCc2ccco2)cc1	none (no result: Sfp PPTase inh, HP1b binding inh, G9a block, JMJD2A Tudor, BAZ2B block)
O=C(O)c1ccccc1SC1CC(=O)N(c2ccccc2)C1=O (centres undefined)	Sfp PPTase inh 79µM, G9a block inconclusive, JMJD2A Tudor inconclusive
COc1cc(/C=N/NC(=O)c2cccc([N+](=O)[O-])c2)cc(OC)c1O	G9a block inconclusive
CCCCCc1cc(=O)oc2c(C(CCN3CCCC(C)C3)c3ccc(OC)cc3)c(OC)cc(OC)c12 (centres undefined)	Sfp PPTase inh 25.1µM, ALOX12 inh inconclusive, G9a block inconclusive, JMJD2A Tudor inconclusive, BAZ2B block inconclusive
CCOC(=O)NCc1ccc2[nH]c(C)cc2c1	G9a block inconclusive, JMJD2A Tudor inconclusive
Cc1nn(-c2ccc(F)cc2)c2nc(N)c(C#N)c(-c3ccc(O)c(O)c3)c12	Sfp PPTase inh inconclusive, ALOX12 inh inconclusive, G9a block inconclusive
CC(N)=NCCCC[C@H](N)C(=O)O	ALOX12 inh inconclusive (no result: HP1b binding inh, G9a block, JMJD2A Tudor, BAZ2B block)
Nc1nc2c(s1)C(c1cccc(Cl)c1Cl)CC(=O)N2 (centres undefined)	ALOX12 inh 20µM (no result: Sfp PPTase inh, HP1b binding inh, G9a block, JMJD2A Tudor, BAZ2B block)
Cn1c(=O)[nH]c(=O)c2c1nc(SCCN1CCCCC1)n2CCCc1ccccc1	Sfp PPTase inh 3.5µM, G9a block 8.9µM, JMJD2A Tudor inconclusive
CCOc1cc(/C=C(/C#N)c2nc3ccccc3[nH]2)ccc1OC	none (no result: Sfp PPTase inh, HP1b binding inh, G9a block, JMJD2A Tudor, BAZ2B block)
COc1ccc(C(=O)N2CCC3(CC2)OC(=O)N(Cc2ccccc2F)C3(C)c2ccccc2)cc1 (centres undefined)	none (no result: Sfp PPTase inh, HP1b binding inh, G9a block, JMJD2A Tudor, BAZ2B block)
Nc1sc2c(c1C(=O)c1ccc(Cl)cc1)CCCC2	none (no result: HP1b binding inh, ALOX12 inh, G9a block, JMJD2A Tudor, BAZ2B block)
CCN1C(=O)/C(=C/C=C2/Sc3ccc4ccccc4c3N2CCO)SC1=S	Sfp PPTase inh 50µM, BAZ2B block inconclusive
COc1ccc(OCCCC(=O)Oc2ccc3oc4ccccc4c3c2)cc1	ALOX12 inh 13µM (no result: Sfp PPTase inh, HP1b binding inh, G9a block, JMJD2A Tudor, BAZ2B block)
O=C(CCl)N1N=C(c2ccco2)CC1c1cccs1 (centres undefined)	Sfp PPTase inh 28.2µM, G9a block 10µM (no result: ALOX12 inh)
Cc1cc2[nH]c(=O)c(=O)[nH]c2cc1S(=O)(=O)N(C)C1CCCCC1	JMJD2A Tudor 3.55µM (no result: G9a block)
CC(=O)C1=C(Nc2ccc(C)cc2)CC(C)(O)C(C(C)=O)C1c1ccco1 (centres undefined)	ALOX12 inh inconclusive, BAZ2B block 79µM
CCCNc1c(NC(=O)NCC(C)C)c(=O)oc2ccccc12	none (no result: Sfp PPTase inh, HP1b binding inh, G9a block, JMJD2A Tudor, BAZ2B block)
O=C(c1ccc2cccnc2c1O)N1CCCC(CCc2ccccc2F)C1 (centres undefined)	none (no result: Sfp PPTase inh, HP1b binding inh, G9a block, JMJD2A Tudor, BAZ2B block)
CCOc1ccc(C2Cn3nnc(-c4nc(-c5cccc(OCC)c5)no4)c3CO2)cc1 (centres undefined)	none (no result: Sfp PPTase inh, HP1b binding inh, G9a block, JMJD2A Tudor, BAZ2B block)
CC(C)CCNC(=O)C12CN(Cc3ccccc3)CC1C(c1ccc([N+](=O)[O-])cc1)=NO2 (centres undefined)	Sfp PPTase inh 14µM, ALOX12 inh inconclusive, G9a block inconclusive, JMJD2A Tudor inconclusive, BAZ2B block inconclusive
O=S(=O)(c1ccc(-c2n[nH]c(=S)o2)cc1)N1CCCCC1	HP1b binding inh inconclusive, G9a block 11µM, BAZ2B block inconclusive
COc1ccc(/C=N/NC(=O)Cn2nc([N+](=O)[O-])cc2C)c(OC)c1OC	none
C=CCn1c(CNC(=O)c2cccs2)n[nH]c1=S	G9a block 25µM, JMJD2A Tudor inconclusive
Nc1nc2c(s1)C(c1cc(Cl)ccc1F)CC(=O)N2 (centres undefined)	ALOX12 inh 35µM (no result: Sfp PPTase inh, HP1b binding inh, G9a block, JMJD2A Tudor, BAZ2B block)
CN(C)CCNCCCOc1ccccc1-c1ccccc1	Sfp PPTase inh 50µM, G9a block 8.9µM, BAZ2B block 40µM (no result: HP1b binding inh, ALOX12 inh, JMJD2A Tudor)
Cc1cc(C(=O)COC(=O)c2cc(Cl)ccc2N)c(C)n1Cc1ccco1	ALOX12 inh inconclusive, JMJD2A Tudor inconclusive, BAZ2B block inconclusive
CCOc1ccc(CNc2cccc(SC)c2)cc1	HP1b binding inh 45µM, G9a block 28µM, JMJD2A Tudor 3.2µM, BAZ2B block 40µM
CCC/C(=C1/C(=O)CC(C)(C)C(C(=O)OC)C1=O)N1CCCC1 (centres undefined)	ALOX12 inh inconclusive, G9a block 71µM
COCCCn1[nH]c2c3c(ccc2c1=O)C(=O)c1ccccc1C3=O	ALOX12 inh inconclusive, G9a block 7.1µM, BAZ2B block inconclusive
CCOc1ccc(/C=C(\C#N)C(=O)c2ccc(C)cc2)cc1OC	none (no result: Sfp PPTase inh, HP1b binding inh, G9a block, JMJD2A Tudor, BAZ2B block)
N#Cc1nc(-c2ccc(S(=O)(=O)N3CCOCC3)cc2)oc1NCc1ccc2c(c1)OCO2	none (no result: Sfp PPTase inh, HP1b binding inh, G9a block, JMJD2A Tudor, BAZ2B block)
CCOC(=O)C1CCN(Cc2nc(-c3ccc(OC)c(OC)c3)no2)CC1	none
